Compound activity (PubChem BioAssay)
Only some compounds are listed: those with a hit (about 1.4% of all), similar ones and a draw of the others.
MazF activator: increases E. coli MazEF RNase cleavage of RNA; FAM/BHQ RNA-DNA oligo cleavage fluorescence, 5 h; P0AE70; 350,000 compounds, 0.32% hits; activation, % at 20 µM; in the data active means activation above about 50%
Target sequence (P0AE70 whole entry, looked up): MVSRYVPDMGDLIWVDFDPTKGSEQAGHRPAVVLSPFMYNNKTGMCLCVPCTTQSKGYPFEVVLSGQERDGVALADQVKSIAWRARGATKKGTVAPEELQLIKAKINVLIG
DUSP3 inh: DUSP3 (human) phosphatase inhibition; P51452; recombinant VHR phosphatase, pNPP absorbance; inhibition, % at 13.3 µM; 290,000 compounds, 0.52% hits; AID 1654; in the data active means inhibition above about 50%
Target sequence (P51452 whole entry, looked up): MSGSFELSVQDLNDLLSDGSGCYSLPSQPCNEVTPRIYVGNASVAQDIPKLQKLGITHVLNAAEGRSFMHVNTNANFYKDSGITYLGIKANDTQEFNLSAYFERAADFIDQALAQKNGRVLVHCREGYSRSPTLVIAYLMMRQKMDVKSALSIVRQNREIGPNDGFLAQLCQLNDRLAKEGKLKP
BJeLR viability: BJeLR cell viability loss; BJeLR (HRASV12) viability, CellTiter-Glo ATP luminescence, 48 h; inhibition, % (no concentration beside the values); 300,000 compounds, 0.17% hits; in the data active means inhibition above about 50%
CCHF vOTU inh-1: CCHFV vOTU protease inhibition; Pep-AMC fluorescence; AID 651958; 370,000 compounds, 0.55% hits; inhibition, % at 11.5 µM; further: 0% = vehicle wells with enzyme and 100% = no enzyme wells
3CLpro inhibitor: SARS-CoV 3CLpro protease inhibition; P0C6X7; recombinant SARS-CoV 3CLpro, quenched FRET peptide cleavage; inhibition, % at 6 µM; 290,000 compounds, 0.14% hits; in the data active means inhibition above about 12%
CCHF vOTU inh-2: CCHFV vOTU protease inhibition, confirmation | shares compounds with CCHF vOTU inh-1 | Recombinant CCHFV vOTU, Pep-AMC fluorescence | inhibition, % at 11.5 µM | 1,900 compounds, 17% hits
* marks the source's active call; other numbers are inactive results; / = not tested or not shown. Unless noted, no stated cut-off is given here; in the data, active means inhibition above about 30%; inactive means the rest.

SMILES | MazF activator | DUSP3 inh | BJeLR viability | CCHF vOTU inh-1 | 3CLpro inhibitor | CCHF vOTU inh-2
COC(=O)[C@]12C[C@H](CC(=O)N3CCOCC3)C(=O)N(CCC3=CCCCC3)C1=C[C@H](C(C)(C)C)O[C@@H]2C | / | / | / | 30* | / | -8
CC1CCCC(NC(=O)COC(=O)c2ccc([N+](=O)[O-])s2)C1C (stereo not drawn) | -3 | / | / | 66* | / | 61*
O=[N+]([O-])c1ccccc1/C=C/C=Nn1c(-c2ccc(F)cc2)n[nH]c1=S | / | / | / | 13 | / | /
Cc1ccc(NC2=C/C(=N/S(=O)(=O)c3cccs3)c3ccccc3C2=O)cc1 | 8 | -10 | -8 | 98* | 0 | 99*
COc1ccc(-n2[nH]c(C)cc2=O)cc1 | -4 | 21 | 10 | 33* | -3 | -27
COc1ccc(C(=O)NC(=S)Nc2cccc3cc(O)ccc23)cc1OC | 6 | 18 | -15 | 31* | 4 | -11
CNCCCOc1ccc(C)cc1Br | -4 | 39 | -12 | 30* | 3 | -14
Oc1ccc2ccccc2c1C=Nn1c(-c2n[nH]c3c2CCC3)n[nH]c1=S | / | / | / | 8 | / | /
Oc1ccc(NCc2cccs2)cc1 | -3 | -4 | -20 | 88* | 0 | -5
CCN1CCN(C2=C(NS(=O)(=O)c3ccc(Br)cc3)C(=O)c3ccccc3C2=O)CC1 | -12 | 34 | 0 | 78* | -2 | 19
O=C(O)c1cccc(Cn2c(Cl)c(/C=N/NC(=O)c3cc4ccccc4cc3O)sc2=O)c1 | 3 | 20 | 10 | 30* | 3 | 23
O=c1oc2ccccc2c(N2CCCC2)c1[N+](=O)[O-] | -4 | 15 | 1 | 31* | 2 | -15
COc1cc(C(c2c(C(=O)O)[nH]c3ccccc23)c2c(C(=O)O)[nH]c3ccccc23)ccc1OCc1ccccc1 | -4 | 6 | 4 | 39* | 11 | 22
C=CCNC(=O)C1CCN(c2ccc(S(=O)(=O)N3CCOCC3)cc2Cl)CC1 | 11 | 16 | 5 | 20 | 2 | /
CCOC(=O)CC[C@@H]1CC[C@]2(CCCN(C(=O)c3ccco3)C2)O1 | / | / | / | -2 | / | /
Cc1cc(C)cc(C(=O)OCCN2CCN(C3CN(Cc4cn(Cc5ccccc5F)nn4)S(=O)(=O)C3)CC2)c1 (stereo not drawn) | / | / | / | 1 | / | /
COc1ccc(-c2cccc(C(=O)Nc3ccc(C)cc3)c2)cc1 | 7 | 23 | -3 | 31* | 2 | -4
CC(=O)c1cc(-c2ccccc2)n(CC(=O)NCc2ccc(Cl)cc2)c1C | / | / | / | -1 | / | /
CC[C@@H]1C=C(C(=O)O)[C@H](c2ccc(Cl)cc2)N1S(=O)(=O)c1ccc(C)cc1 | -1 | / | / | 32* | / | -15
COC(=O)c1ccc(N=NNc2ccc(C(=O)OC)cc2)cc1 | -12 | -1 | 1 | 33* | -2 | -9
COc1cc(/C=N/Nc2ccccc2)ccc1O | -7 | -16 | 7 | 20 | -3 | /
CC(=O)Nc1nc2ccccc2n1CCN(C)C | 4 | 19 | 4 | 16 | 1 | /
CCOC(=O)[C@]12CCCC=C1N(Cc1ccc(OC)cc1)C(=O)[C@@H]2CC(=O)N1CCN(C(=O)C2CC2)CC1 | / | / | / | 0 | / | /
CCS(=O)(=O)Nc1ccc2c(c1)C(=O)N(C)[C@@H]1CC[C@H](CC(=O)NCCCN3CCOCC3)O[C@H]1CO2 | / | / | / | 10 | / | /
COC(=O)[C@]12C[C@H](CC(=O)NCc3cccs3)C(=O)N(Cc3ccccc3)C1=C[C@H](COCc1ccccc1)O[C@@H]2C | / | / | / | 9 | / | /
SMILES | MazF activator | DUSP3 inh | BJeLR viability | CCHF vOTU inh-1 | 3CLpro inhibitor | CCHF vOTU inh-2
CCCCOc1ccc(C(=O)N/C(=C/C=C/c2ccccc2)C(=O)NC)cc1 | -1 | -11 | -4 | 31* | -3 | -3
COc1ccc(NC(=O)Cn2nc(C(F)(F)F)c3c2CCCC3)c(OC)c1 | -3 | -10 | -1 | 30* | 0 | -21
COc1ccccc1N(C)S(=O)(=O)c1ccc(C(=O)Nc2cccc(S(=O)(=O)N3CCOCC3)c2)cc1 | 2 | / | / | 35* | / | -13
CCOC(=O)c1c(CN(C)C)n(C)c2c(O)c(N=NC(N)=O)c3ccc(Br)cc3c12 | -13 | -2 | 5 | 36* | -4 | 13
COc1cc(C(=O)c2nccc3cc(OC)c(OC)cc23)c([N+](=O)[O-])cc1OC | 4 | -10 | -5 | 103* | 0 | 72*
CN1CCN(C(=S)Nc2ccc([N+](=O)[O-])cc2)CC1 | -5 | 1 | -3 | 6 | 3 | /
COCc1cc(N2CCN(C(=O)OC(C)(C)C)C[C@H]2C)ccc1N1C[C@@H](C)O[C@@H](C)C1 | / | / | / | 35* | / | -3
CCOc1ccc(/C=C/C(=O)Nc2ccccc2C(F)(F)F)cc1 | -2 | -8 | 4 | 30* | 6 | -13
O=C(Nc1ccc(Br)cc1)Nc1ccccc1F | 5 | 26 | 3 | 1 | 0 | /
O=C(N=C1SC2CS(=O)(=O)CC2N1c1ccc(Cl)cc1)C1CCCO1 (stereo not drawn) | 7 | -5 | 8 | 7 | -2 | /
CCc1ccc(OCC(=O)NC(NC(=S)Nc2ccccc2C)C(Cl)(Cl)Cl)cc1 (stereo not drawn) | -1 | 18 | 7 | 30* | 1 | -24
O=C(NCc1cccs1)C(=O)NCC(c1ccco1)N1CCN(c2ccccc2)CC1 (stereo not drawn) | 11 | 2 | -4 | 31* | 0 | -5
CCOC(=O)C1CCN(C2=C(NS(=O)(=O)c3ccc(Br)cc3)C(=O)c3ccccc3C2=O)CC1 | -19 | 18 | 10 | 45* | -2 | 19
COCCCNC(=O)c1cc2cc(Br)ccc2oc1=O | 5 | -4 | / | -5 | 2 | /
Oc1ccc(Br)cc1CNc1cccc2cccnc12 | -26 | 6 | -15 | 18 | -2 | /
COc1cc(/C=N/N=C2/NC(=O)C(CC(=O)O)S2)ccc1OCc1ccc(Cl)cc1 (stereo not drawn) | -6 | 16 | -6 | 34* | 10 | 17
NC1=C(Cl)C(=O)c2ccc(S(N)(=O)=O)cc2C1=O | 4 | / | / | 103* | / | 99*
Cc1cc(C(=O)O)c(C)o1 | / | / | / | 6 | / | /
Cc1ccc(C#N)c(SCc2cccc(Br)c2)n1 | -7 | / | -6 | 0 | / | /
C=CCn1c(SCc2ccc(C#N)cc2)nnc1-c1ccco1 | / | / | / | -2 | / | /
CCOC(=O)c1sc(NC(=O)c2ccc(Br)o2)cc1C | 20 | 14 | 1 | 31* | 3 | -4
C/C(=N\Nc1ccc(Cl)c(C(=O)O)c1)c1ccccn1 | 5 | -6 | -5 | -6 | -1 | /
Cc1ccc(S(=O)(=O)CC(O)COc2ccc(C#N)cc2)cc1 (stereo not drawn) | 8 | 31 | -5 | -4 | -2 | /
O=C(c1ccco1)[C@@H]1[C@@H]2C(=O)N(c3ccc(F)cc3)C(=O)[C@@H]2[C@H]2C=Cc3ccccc3N21 | 16 | 8 | / | 14 | -2 | /
C/C(=N\NC(=O)C1CC1)c1ccc(OC(F)F)cc1OC(F)F | 8 | -4 | -8 | -19 | 3 | /
CCC(=NCC1CCCO1)c1c(O)n(Cc2ccccc2)c(=O)[nH]c1=O (stereo not drawn) | 8 | 20 | 4 | 33* | 1 | -5
COc1ccc2c(n1)Sc1nc3ccccc3nc1N2 | -234 | 6 | 0 | 59* | -4 | -2
